± gives the standard deviation.
Assays:
[1] = tested on: MILI (PIWIL2) piRISC loaded with piRNA #1 (26 nt); experiment: pre-steady-state target cleavage rate (min^-1); guide: piRNA #1 5'p-UGAGGUAGUAGGUUGUAUAGUAUCCA; higher = faster piRNA-guided slicing of the target; details: auxiliary factor: 500 nM mouse GTSF1
How it was run: (§1)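 Using HEPES–potassium acetate buffer at 33 °C, 1 nM active affinity-purified piRISC with a single synthetic guide was mixed with 0.1 nM transcribed, DNA-blocked target RNA library for 0–8 or 0–960 min, with or without 500 nM GTSF1 partner protein. Uncleaved targets were sequenced and normalised to depth and to weakly complementary targets, and three trials were pooled with k3 capped at 0.0001 min^-1. A burst-and-steady-state fit gave the pre-steady-state cleavage rate.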

[2] = tested on: EfPiwi piRISC loaded with piRNA #1 (26 nt); experiment: pre-steady-state target cleavage rate (min^-1); auxiliary factor: 500 nM Ephydatia muelleri Gtsf1; guide: piRNA #1 5'p-UGAGGUAGUAGGUUGUAUAGUAUCCA; MIWI and MILI are mouse PIWI proteins and EfPiwi is from a freshwater sponge; tags in brackets are library labels; higher = faster piRNA-guided slicing of the target
How it was run: as §1

Sequence	pre-steady-state target cleavage rate [1]	pre-steady-state target cleavage rate [2]
GGAGACGAUACUAUACAACCUGCUACCUCA	0.0677 ± 0.008	0.128 ± 0.046
GGAGAGCAUACUAUACAUCCUACUACCUCA	0.335 ± 0.02	0.00491 ± 0.0024
GGAGACCAUACUAUACAACCUACUACUUCA	0.189 ± 0.019	0.00607 ± 0.0024
GGAGAGGUUACUAUACAUCCUACUACCUCA	0.191 ± 0.016	0.00567 ± 0.0029
GGAGUGGAUAGUAUACUACCUACUACCUCA	0.113 ± 0.0097	0.00287 ± 0.0021
GGAGACCUAACUCUACAACCUACUACCUCA	0.114 ± 0.031	0.0071 ± 0.0032
GGAGUGGAUACUAGACAACCUACUACCUCA	0.193 ± 0.011	0.226 ± 0.081
GGAGACGAUACUAAACAAGCUACUACCUCA	0.268 ± 0.016	0.00331 ± 0.0031
GGAGACCUAUCUAUACAACCUACUACCUUA	0.103 ± 0.015	0.0739 ± 0.027
GGAGUGGAUAACUAUACAACCUACUACCUCA	0.0667 ± 0.0071	0.0101 ± 0.0044
GGAGACCUAUGAUAUCAACUCUACUACCUCA	< 0.0001	–
GGAGACCAUAGAAUACAACCUACUACCUCA	0.0281 ± 0.0057	0.00684 ± 0.0033
GGAGACCUAUGUUUACAACCUACUAGCUCA	0.00692 ± 0.0034	–
GGAGACCAUACUAAUACAACCUACUACCUCA	0.124 ± 0.014	0.0159 ± 0.0066
GGAGACCUAUCAAUUCAACCUACUACCUCA	0.00721 ± 0.0029	–
GGAGAGGAUACUAAACAACCUACAACCUCA	0.119 ± 0.014	0.00196 ± 0.0019

Sequence	pre-steady-state target cleavage rate [1]	pre-steady-state target cleavage rate [2]
GGAGACCUAUCUAUACAACCUUACUACCUCA	0.00278 ± 0.0026	–
GGAGACCUUACUAUACAUCCUACUACCUCA	0.292 ± 0.024	0.00607 ± 0.0029
GGAGUGGAUACUAUACAACCUACAACCUCA	0.0801 ± 0.011	0.00468 ± 0.0018
GGAGUGGAAAGUAUACAACCUACUACCUCA	0.118 ± 0.0086	0.00841 ± 0.0043
GGAGUGGAAACUAUACAACCUACUACCUGA	0.105 ± 0.023	0.00283 ± 0.0023
GGAGACGAUACUAUACUACCUACAACCUCA	0.181 ± 0.017	0.00176 ± 0.0015
GGAGUGGAUACUAUACAAGCUACUAGCUCA	0.0419 ± 0.0091	0.00331 ± 0.0021
GGAGACCUAUGAUAUGUUGCUACUACCUUA	< 0.0001	–
GGAGACCAUACUUUACAACCUACUACCUCA	0.168 ± 0.014	0.017 ± 0.0071
GGAGUGGAUACUAUACAACCUACUACCUGA	0.0915 ± 0.011	0.0069 ± 0.0028
GGAGACCAUACUAUACAUCCUACUACGUCA	0.158 ± 0.027	0.00585 ± 0.0034
GGAGACCUAUGAUUACAACCUACUCACCUCA	0.00473 ± 0.0023	< 0.0001
GGAGACCUAUCUAUACAAGCUACUAGCUCA	0.0812 ± 0.018	–
GGAGACCUAACUAUACAAACUACUACCUCA	0.248 ± 0.025	0.0044 ± 0.0038
GGAGAGGAUACAUAUACAACCUACUACCUCA	0.104 ± 0.0078	0.0587 ± 0.024
